Bioassay records from PubChem BioAssay.
GPR32 ag – agonists of human resolvin D1 receptor DRV1 (GPR32); CHO-K1 GPR32 beta-arrestin PathHunter luminescence, 90 min; zero percent set by DMSO-only wells; activation, % at 76.9 µM; hit rate 2.5% among 48,000; AID 1346428;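 active = activation of at least 60% and not above a set upper limit, about 1 call in 100 departs from these limits; inconclusive = activation of 40% to 60%, or above that upper limit; inactive = activation under 40%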
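PathHunter beta-arrestin recruitment in CHO-K1 cells stably expressing ProLink-tagged GPR32. Cells were exposed to compound for 90 min at 37 C, then chemiluminescence was read after 1 h detection at ambient temperature; DMSO served as basal control.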
GALC G270D act – raises human GALC G270D mutant activity in cells; P54803; 145M-Twi-hGALC-G270D cells (Twitcher mouse brain line with human GALC G270D), HMU-beta-Gal fluorescence, 48 h; Potency, µM (top dose mostly 57.5 µM), hits mostly activators; hit rate 0.1% among 45,000; AID 1159614; note: nearly all actives have a fitted effect of over 65% in size
Target sequence (P54803 whole entry G286D): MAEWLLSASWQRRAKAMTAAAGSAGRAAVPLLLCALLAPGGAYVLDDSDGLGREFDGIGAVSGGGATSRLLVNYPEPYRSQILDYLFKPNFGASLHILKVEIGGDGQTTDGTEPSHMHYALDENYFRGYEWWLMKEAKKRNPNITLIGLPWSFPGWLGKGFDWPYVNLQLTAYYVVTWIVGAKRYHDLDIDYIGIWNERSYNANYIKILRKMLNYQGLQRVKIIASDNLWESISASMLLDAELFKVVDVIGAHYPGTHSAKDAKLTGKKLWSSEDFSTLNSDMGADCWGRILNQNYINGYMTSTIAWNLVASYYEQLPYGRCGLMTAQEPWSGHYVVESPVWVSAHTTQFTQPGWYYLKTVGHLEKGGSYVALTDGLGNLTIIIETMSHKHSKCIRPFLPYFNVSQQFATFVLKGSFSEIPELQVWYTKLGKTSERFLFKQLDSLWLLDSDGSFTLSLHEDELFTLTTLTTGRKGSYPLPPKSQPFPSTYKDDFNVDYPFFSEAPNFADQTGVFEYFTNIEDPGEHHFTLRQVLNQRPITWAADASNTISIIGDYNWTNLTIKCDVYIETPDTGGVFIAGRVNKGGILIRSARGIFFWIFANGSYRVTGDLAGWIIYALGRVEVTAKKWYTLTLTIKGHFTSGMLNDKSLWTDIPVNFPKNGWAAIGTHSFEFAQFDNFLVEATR
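Fluorogenic HMU-b-Gal hydrolysis (0.1 mM final, pH 5.2 citrate-phosphate with 1 mg/mL sodium taurocholate; carbonate stop buffer) measures mutant GALC activity after compound treatment of live 145M-Twi Twitcher brain cells stably carrying human GALC-G270D, with wild-type GALC line alongside; activation sought.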
FH mod – Identification of activators of human fumarate hydratase by quantitative high-throughput screening. Fumarate hydratase, mitochondrial (Homo sapiens), P07954. FH coupled MDH/diaphorase resazurin fluorescence, 15 min. Potency, µM (highest dose often 79.9 µM), usual class: inhibitors. hit rate 0.22% among 54,000. AID 1347055, 2019; note: the screen sought activators but most active calls are inhibition curves; nearly all actives have a fitted effect of over 45% in size
OvCa metastasis – inhibitors of ovarian cancer cell adhesion and invasion in omental model; SKOV3ip1-GFP adhesion/invasion on 3D omental model, fluorescence; Potency, µM (titrated, usually from 45.8 µM), hits mostly inhibitors; hit rate 0.1% among 46,000; note: nearly all actives have a fitted effect of over 65% in size
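qHTS, 4-pt dose (0.36-46 umol/L); SKOV3ip1-GFP, 1,200 cells/well, no FBS; primary omental fibroblast/mesothelial co-culture 48 h pre-grown; 2 h RT + 16 h 37 C; PBS wash, 4% PFA; GFP count 488/509 nm.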
Numbers stand for hits; i = inactive; ? = inconclusive; nt = no result shown; ! = not confirmed by another sample; [ ] = another dose, or the depositor's remark. In the library only some 2.9% were active in any assay of this set; here they are far more common. Unless noted, calls come from the whole dose curve; as a rule, active = well fitted curve in the direction sought with a large enough effect; inconclusive = small, poorly fitted or top-dose-only effect, or another doubt; inactive = no such curve, though single readings can be large; an effect the other way counts as inactive or inconclusive.

SMILES	GPR32 ag	GALC G270D act	FH mod	OvCa metastasis
CCc1cccc(C)c1Nc1c(-c2cccc(O)c2)nc2sccn12	i	i	?	i
CCOC(=O)c1ccc(-c2ccc(/C=C(\C#N)C(=O)Nc3cccc(C)c3)o2)cc1	i	i	i	i
O=C(NCCN1CCC(n2c(=O)[nH]c3ccccc32)CC1)c1cc2cc(F)ccc2[nH]1	nt	nt	i	nt
C=CC(=O)Nc1cc(Nc2nccc(-c3cn(C)c4ccccc34)n2)c(OC)cc1N(C)CCN(C)C	nt	nt	i	nt
C=Cc1ccc(Cn2c(C(=O)O)c(CNCc3cccs3)c3ccc(C)cc32)cc1	96.3	i	?	i
O=C(NCCc1nc2ccccc2n1Cc1ccc(Cl)cc1)c1ccccc1	80.5	i	i	i
O=C(NCCCN1CCN(c2ccc(F)cc2)CC1)c1cc2c(s1)-c1ccccc1OC2	80.4	i	?	i
O=C1N=C(O)S/C1=C\c1ccc2nccnc2c1	nt	nt	i	nt
CN(C(=O)c1c[nH]c2ccc(S(=O)(=O)Nc3cccc(C(F)(F)F)c3)cc2c1=O)C1CCCCC1	i	i	i	i
O=C(Nc1cccc(C(F)(F)F)c1)Nc1cc(S(=O)(=O)NC2CC2)ccc1-c1ccsc1	nt	nt	19.3µM!	i
O=C(NC1CCCC1)c1c[nH]c2ccc(S(=O)(=O)Nc3cccc(C(F)(F)F)c3)cc2c1=O	82.3	i	?	i
O=C(Nc1ccc(F)cc1F)c1cc2c(=O)n3ccccc3nc2s1	i	22.4µM	i	i
CCOc1ccc(NS(=O)(=O)c2ccc3[nH]cc(C(=O)NCc4ccco4)c(=O)c3c2)cc1	67.3	i	i	i
O=C(Cn1c(=O)oc2cc(S(=O)(=O)NCc3ccccc3)ccc21)NCc1ccc(Cl)cc1	i	i	i	i
Cc1ccc(N2CC(c3nc(-c4ccc(Cl)cc4)no3)CC2=O)cc1F (configuration not stated)	i	i	i	i
CC(CN1c2ccccc2Sc2ccccc21)N(C)C (configuration not stated)	107.7!	i	?	nt
O=C1NC(=O)/C(=C/c2ccc3nccnc3c2)S1	i	nt	i	nt
CC(=O)O[C@]1(C(C)=O)CC[C@H]2[C@@H]3C[C@H](C)C4=CC(=O)C=C[C@]4(C)[C@@]3(F)[C@@H](O)C[C@@]21C	nt	nt	i	nt
CC(=O)O[C@@H]1C[C@@]23C[C@@]24CC[C@H](OC2OC[C@@H](O)[C@H](O)[C@H]2O)C(C)(C)[C@@H]4CC[C@H]3[C@]2(C)CC3OC4(C[C@@H](C)C3[C@@]12C)OCC1(C)OC14 (some centres not stated)	nt	nt	i	nt
CCN(CCCNC(=O)c1cc2c(=O)n(C)c3ccccc3c2s1)c1ccccc1	70.3	i	i	i
CCN(c1ccccc1)S(=O)(=O)c1ccc2[nH]cc(C(=O)NCc3ccc(C)cc3)c(=O)c2c1	62.8	i	i	i
COC(=O)C[C@@H]1C(C(=O)O)=CO[C@@H](O[C@@H]2O[C@H](CO)[C@@H](O)[C@H](O)[C@H]2O)/C1=C\COC(=O)/C=C\c1ccccc1	nt	nt	i	nt
O=C(Cn1c(=O)oc2cc(S(=O)(=O)NCc3ccccc3)ccc21)NCc1ccc(F)cc1	111.1	i	i	i
CCc1ccccc1NS(=O)(=O)c1ccc2[nH]cc(C(=O)NC3CCCC3)c(=O)c2c1	106.5	i	?	i
CCc1ccc(CNC(=O)CSc2cc(=O)n(CC)c3ccccc23)cc1	60.5	i	i	i
SMILES	GPR32 ag	GALC G270D act	FH mod	OvCa metastasis
COc1ccc2c(CNCc3cccs3)c(C(=O)O)n(Cc3ccc(F)cc3)c2c1	?	i	i	i
COc1ccc(-c2noc(CSc3nc4ccccc4[nH]3)n2)cc1OC	67.0	i	i	i
CN(C)Cc1cccc(N=C(c2ccccc2)c2c(O)[nH]c3cc(C(N)=O)ccc23)c1	nt	nt	i	nt
CN(C)CCn1nnnc1SCC1=C(C(=O)O)N2C(=O)[C@@H](NC(=O)Cc3csc(N)n3)[C@H]2SC1	i	i	i	nt
Cc1ccc(NC(=O)Cn2c(=O)oc3cc(S(=O)(=O)N4CCCCC4)ccc32)c(Cl)c1	111.5	i	i	i
Cc1cc(C)cc(NC(=O)Cn2c(=O)oc3cc(S(=O)(=O)N4CCCC4)ccc32)c1	i	i	i	i
NS(=O)(=O)c1ccc(CCNC(=O)c2nc(SCc3ccccc3F)ncc2Cl)cc1	82.6	i	i	i
CC1(CO)CC(O)C2(C)CCC3(C)C(=CCC4C5(C=O)CCC(OC6OC(C(=O)O)C(O)C(O)C6OC6OC(C(=O)O)C(O)C(O)C6O)C(C)(C)C5CCC43C)C2C1 (configuration not stated)	nt	nt	i	nt
CCOC(=O)c1ccc(-c2ccc(/C=C(\C#N)c3nc4ccc(C)cc4[nH]3)o2)cc1	i	i	i	3.16µM
COC(=O)c1c(SC)nc2ccccc2c1OCc1ccc(C)cc1C	i	i	35.5µM	i
CC(=O)N1CCc2cc(S(=O)(=O)NC(Cc3ccccc3)C(=O)Nc3ccc(Cl)cc3)ccc21 (configuration not stated)	95.8	i	i	i
CN(C(=O)Nc1cn(C)c(=O)c2ccccc12)c1ccccc1	i	i	35.5µM[activator]	i
CCOc1ccc(CNC(=O)CSc2cc(=O)n(CC)c3ccccc23)cc1	i	i	i	i
CCc1ccc(Sc2cc(C(=O)NC(C)CC)c3ccccc3n2)cc1 (configuration not stated)	74.7	i	i	i
CC(C)C(N)C(=O)OCC(CO)OCn1cnc2c(=O)[nH]c(N)nc21 (configuration not stated)	nt	nt	i	nt
C=CCc1ccc(O[C@@H]2O[C@H](CO[C@@H]3O[C@H](CO)[C@@H](O)[C@H](O)[C@H]3O)[C@@H](O)[C@H](O)[C@H]2O)c(O)c1	nt	nt	i	nt
CC(C)c1ccc(NC(=O)Cn2c(=O)oc3cc(S(=O)(=O)N4CCCC4)ccc32)cc1	96.7	i	i	i
CC(=O)OC1CC2C3(C)CCC(OC(=O)CC(=O)O)C(C)(C)C3CCC2(C)C2(C)CCC(C3(C)CCC(=O)O3)C12 (configuration not stated)	nt	nt	i	nt
C=C1CCC2[C@](C)(CCC[C@]2(C)C(=O)O)[C@H]1CC/C(C)=C/C(=O)OC (some centres not stated)	nt	nt	i	nt
Cc1cc(N2CCN(C)CC2)nc2ccc(NC(=O)Nc3ccccc3)cc12	?	i	i	i
CC(C)(C)C1CCN(C(=O)n2ncc(C(O)(c3ccccc3)c3ccccc3)n2)CC1	nt	nt	i	nt
CC(Sc1nc2c(c(=O)[nH]1)CCCC2)C(=O)Nc1cc(C(F)(F)F)ccc1Cl (configuration not stated)	i	i	?	i
Cc1cccc(NC(=O)Cn2c(=O)n(CCc3ccccc3)c(=O)c3ccccc32)c1	74.8	i	i	i
CC(C)(C)OC(=O)N1CCC(c2c(C(=O)N3CCCCC3)cnn2-c2cccc(F)c2)CC1	i	10µM	i	i
CCn1c(=O)cc(SCC(=O)NCc2ccc(C)cc2)c2ccccc21	69.3	i	i	i
Cc1cccc(NC(=O)Cn2c(=O)oc3cc(S(=O)(=O)NCc4ccccc4)ccc32)c1	65.1	i	i	i
O=C(NC1CCCC1)c1cc(Nc2cccc(C(F)(F)F)c2)nc2ccccc12	96.3	i	i	i
Cc1cc(Nc2cccc(Cl)c2)nc2ccc(NC(=O)c3cccnc3)cc12	60.5	i	?	i
COC(O)(CC(C)C)C1Oc2cc(C)[nH]c(=O)c2O1 (configuration not stated)	nt	nt	i	nt
Cc1c(C(=O)O)oc2c1-c1nn(Cc3ccc(Cl)cc3)cc1CC2	i	i	i	i
